The source of these data is PubChem BioAssay AID651768 (National Center for Advancing Translational Sciences (NCATS), 2012).

The whole screen tested about 360,000 compounds, of which about 1,700 (0.47%) were called active. A call without a number means that no potency is given here. Inconclusive results (about 2%) are left out. This is one part of a sample in which actives are shown more often than they occur. A number with no mark means an inactive call. Calls come from the whole dose curve; as a rule, active = well fitted inhibition curve with a large enough effect; inconclusive = small, poorly fitted or top-dose-only effect; inactive = no such curve, though single readings can be large or run the other way.
Potency is the fitted concentration of half-maximal effect.

Sequence of Bifunctional 3'-5' exonuclease/ATP-dependent helicase WRN (Homo sapiens) (Q14191 whole entry, looked up): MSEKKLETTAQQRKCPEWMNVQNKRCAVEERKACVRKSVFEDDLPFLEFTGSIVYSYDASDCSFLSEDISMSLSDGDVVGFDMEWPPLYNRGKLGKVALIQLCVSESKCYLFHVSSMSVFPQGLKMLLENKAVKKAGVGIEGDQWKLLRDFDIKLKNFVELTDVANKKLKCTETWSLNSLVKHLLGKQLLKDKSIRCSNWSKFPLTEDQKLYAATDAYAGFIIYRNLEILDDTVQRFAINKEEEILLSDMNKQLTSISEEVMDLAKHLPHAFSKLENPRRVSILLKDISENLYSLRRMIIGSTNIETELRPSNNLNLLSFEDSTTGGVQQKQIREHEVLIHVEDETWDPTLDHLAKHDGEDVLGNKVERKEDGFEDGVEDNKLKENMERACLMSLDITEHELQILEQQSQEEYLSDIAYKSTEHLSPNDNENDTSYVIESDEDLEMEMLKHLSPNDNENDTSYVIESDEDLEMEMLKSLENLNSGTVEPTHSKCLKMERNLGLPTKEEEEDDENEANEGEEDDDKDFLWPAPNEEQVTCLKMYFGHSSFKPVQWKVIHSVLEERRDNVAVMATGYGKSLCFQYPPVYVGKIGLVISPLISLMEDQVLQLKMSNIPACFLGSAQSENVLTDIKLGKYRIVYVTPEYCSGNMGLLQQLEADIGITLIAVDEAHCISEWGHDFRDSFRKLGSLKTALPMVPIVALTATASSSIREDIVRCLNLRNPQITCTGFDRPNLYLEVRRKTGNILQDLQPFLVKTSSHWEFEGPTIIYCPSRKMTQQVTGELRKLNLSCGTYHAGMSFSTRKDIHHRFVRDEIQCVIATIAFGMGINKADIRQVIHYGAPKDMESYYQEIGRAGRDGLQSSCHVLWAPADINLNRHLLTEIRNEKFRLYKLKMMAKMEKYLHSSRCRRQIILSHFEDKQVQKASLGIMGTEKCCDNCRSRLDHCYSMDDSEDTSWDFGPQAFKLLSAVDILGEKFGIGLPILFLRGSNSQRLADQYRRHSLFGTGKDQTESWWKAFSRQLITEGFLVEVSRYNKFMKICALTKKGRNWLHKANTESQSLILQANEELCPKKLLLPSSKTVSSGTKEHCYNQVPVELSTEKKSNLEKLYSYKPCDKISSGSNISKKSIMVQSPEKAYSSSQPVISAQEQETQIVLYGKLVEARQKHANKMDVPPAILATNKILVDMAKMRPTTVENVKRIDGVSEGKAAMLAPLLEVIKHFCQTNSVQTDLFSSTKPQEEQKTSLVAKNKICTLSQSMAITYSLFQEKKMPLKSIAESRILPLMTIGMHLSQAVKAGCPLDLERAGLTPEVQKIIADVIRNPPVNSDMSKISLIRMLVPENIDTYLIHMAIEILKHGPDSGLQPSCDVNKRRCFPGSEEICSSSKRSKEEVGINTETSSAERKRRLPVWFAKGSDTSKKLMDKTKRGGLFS

The assay concerns the target Bifunctional 3'-5' exonuclease/ATP-dependent helicase WRN (Homo sapiens) (UniProt Q14191). As to the kind of experiment: qHTS for Inhibitors of WRN Helicase. Note: nearly all actives have a fitted effect of over 55% in size. To be noted: WRN helicase unwinding, fluorescent forked duplex, kinetic; series mostly up to 114 µM. In a few lines: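 Enzyme (20 nM final) and test compound sit together 15 min at room temperature before substrate addition. Substrate is a single-forked duplex oligonucleotide (100 nM) labelled with fluorophore and quencher, with 2 mM ATP; helicase unwinding raises red fluorescence, read kinetically.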
(qHTS replaces the single test concentration by a dilution series.)
Consider `O=C(NC1=CC(=O)c2ccccc2C1=O)c1ccccc1`, for which the Potency result was “inactive”.

On to `O=C(COC(=O)c1cnccn1)Nc1ccc(Cl)cc1C(F)(F)F`, for which the Potency result was “inactive”.

As to `COC(=O)/C=C\C(=O)Nc1cccc([N+](=O)[O-])c1`, the Potency is 28.2 µM (active).

`Cn1cnnc1SCC(=O)Nc1ccc(N2CCOCC2)cc1`: the Potency entry is “inactive”.

On to `O=C(Nc1nnc(SCc2ccccc2Cl)s1)c1cccc([N+](=O)[O-])c1`, for which the Potency result was “inactive”.

As for `C#CCOCCOCCOCCNc1nc(N2CCN(C(=O)CCCCCCCCCCNC(=O)[C@H](CCCCN)n3cc(C)nn3)CC2)nc(N2CCN(C(=O)CCCCCCCCCCNC(=O)[C@H](CO)n3cc(CCCSC)nn3)CC2)n1`, the Potency is 50.1 µM (active).

Regarding `CCc1noc(C)c1C(=O)Oc1ccc(N(C)S(=O)(=O)c2ccc(C)c(C)c2)cc1`, the Potency entry was “inactive”.

Consider `CC(C)OC(=O)c1ccc(NCc2cc(O)ccc2O)cc1Cl`, for which the Potency entry is “inactive”.

As to `CC1(c2cccc(N)c2)OCCO1`, the Potency entry was “inactive”.

For the molecule `Cc1ccc(NC(=O)OCCNC(=O)c2ccncc2)cc1`, the Potency result was “inactive”.

For `Cc1ccc(NC(=O)Cn2sc3ccccc3c2=O)cc1`, the Potency result was “inactive”.

Consider `CC(=O)c1ccc(NC(=O)C(C)N(C)CC(=O)Nc2ccccc2Cl)cc1` (stereo not drawn), for which the Potency result was “inactive”.

Take `CCOC(=O)c1sc2nc(CSCC(=O)OCc3ccc(C(=O)OC)o3)[nH]c(=O)c2c1C`: the Potency result was “inactive”.

With `O=S(=O)(NC1CC1)c1ccc(Cl)cc1`, the Potency entry is “inactive”.

In the case of `CC(C)CCN1C(=O)c2ccc(C(=O)Nc3cccc(S(N)(=O)=O)c3)cc2C1=O`, the Potency result is “inactive”.

Take `CN(CCOc1ccc(CC2SC(=O)NC2=O)cc1)c1ccccn1` (stereo not drawn): the Potency result was “inactive”.

As for `Nc1nc2ncccn2c1-c1ccccc1`, the Potency result is “inactive”.

Turning to `O=C(Nc1ccccc1Cl)/C(Cl)=C(\Cl)S(=O)c1ccccc1` (stereo not drawn), the Potency is 2.51 µM (active).

`CC1=C/C(=N\OS(=O)(=O)c2ccccc2)C=CC1=O`: the Potency is 31.6 µM (active).

In the case of `NC(=O)CSC1=Nc2ccccc2C2=NC(CCC(=O)NCc3ccc(F)cc3)C(=O)N12` (stereo not drawn), the Potency entry was “inactive”.

For the molecule `O=S(=O)(Nc1ccc(O)c2ccccc12)c1ccc(OC(F)(F)F)cc1`, the Potency is 56.2 µM (active).

`O=C(OC12CC3CC(CC(C3)C1)C2)c1ccc(NCc2cc(O)ccc2O)cc1`: the Potency entry is “inactive”.

Regarding `O=C(NCCCn1ccnc1)C(=O)c1cn(CC(=O)N2CCCCCC2)c2ccccc12`, the Potency entry was “inactive”.

In the case of `O=C(CC[C@H]1O[C@@H](n2ccc(=O)[nH]c2=O)[C@H](O)[C@@H]1O)N[C@H](Cc1ccccc1)C(=O)NCCCN1CCCC1=O`, the Potency entry is “inactive”.

In the case of `COc1cccc(-c2nnc(NC(=O)c3ccc(S(=O)(=O)N(CC(C)C)CC(C)C)cc3)o2)c1`, the activity change, negative = inhibition was -8.88% [at 57.1 µM].

For `CCN(CC)CCNCC(=O)Nc1ccc(Oc2ccccc2)cc1`, the Potency entry is “inactive”.

For the molecule `C/C(CC(O)(/C=N/O)c1ccccc1)=N\O` (stereo not drawn), the Potency result is “inactive”.

For the molecule `O=c1nc2s/c(=C\c3ccco3)c(=O)n2nc1Cc1ccccc1`, the Potency is 35.5 µM (active).

Regarding `CCCCSc1nnc2c(n1)OC=Nc1ccccc1-2`, the Potency entry was “inactive”.

As for `CCCCOCCCNC(=O)C[C@@H]1C[C@@]2(C(=O)OCC)CCCC=C2N(CCC2=CCCCC2)C1=O`, the Potency entry is “inactive”.

For `CCCC1(C(=O)OC)NC(c2ccco2)C2C(=O)N(C)C(=O)C21` (stereo not drawn), the Potency result was “inactive”.

As to `CS/C(=C\[N+](=O)[O-])Nc1ccc(C)cc1`, the Potency entry was “inactive”.

Consider `CN1CCN(c2ccc(NC(=O)c3cc(Cl)c4c(c3)OCCO4)cc2)CC1`, for which the Potency entry was “inactive”.

Regarding `CN(C(=O)COC(=O)Cc1ccccc1[N+](=O)[O-])C1CCS(=O)(=O)C1` (stereo not drawn), the Potency result was “inactive”.

For `Cc1cccc(N2CC(C)Cn3c2nc2c3c(=O)n(CC(=O)OCc3ccccc3)c(=O)n2C)c1` (stereo not drawn), the Potency result was “inactive”.

As for `CCN(C(=O)COC(=O)/C=C/c1nc2ccccc2s1)C1CCS(=O)(=O)C1` (stereo not drawn), the Potency entry was “inactive”.

With `COc1cc2cc(CN(CCN3CCCC3)C(=O)Nc3ccccc3Cl)c(=O)[nH]c2cc1OC`, the Potency entry is “inactive”.

For the molecule `COc1ccc(NC(=O)COc2ccc(C(=O)OCC(=O)N(C)C3CCS(=O)(=O)C3)cc2OC)cc1` (stereo not drawn), the Potency result is “inactive”.

Consider `CCOc1ccc(CCN2C(=O)C(=O)N([C@@H](CC(C)C)CN3CCC[C@H]3CN3C(=O)C(=O)NC[C@@H]3Cc3ccccc3)C[C@@H]2CC(C)C)cc1`, for which the Potency result is “inactive”.

For `CCN(CC)S(=O)(=O)c1cccc(-c2n[nH]c(=S)n2/N=C/c2ccc(C(=O)OC)cc2)c1`, the Potency entry was “inactive”.

`CCN(CC)C(=O)C1=C(C)N(Cc2ccc(OC)cc2)C(=O)C(CC(=O)NCc2ccco2)C1` (stereo not drawn): the Potency result was “inactive”.

Turning to `CC[C@]12c3[nH]c4ccc(OC)cc4c3CCN1C(=O)C(CC(=O)NCCN1CCOCC1)C[C@@H]2C(=O)N1CCN(C(=O)C2CC2)CC1` (stereo partly drawn), the Potency entry is “inactive”.

As to `Cc1ccccc1-n1nc(C)c2c1N=C1C(Cl)=CC(Cl)=CN1C2c1ccc(C(=O)O)cc1` (stereo not drawn), the Potency entry is “inactive”.

As for `Cc1ccccc1NC(=O)CN1C(=O)N/C(=C\c2cccn2-c2cccc(C(=O)O)c2)C1=O`, the Potency was 10.6 µM (active).

`Cc1ccc(S(=O)(=O)N(c2cccc(C)c2)C2CCS(=O)(=O)C2)cc1` (stereo not drawn): the Potency result was “inactive”.

As for `O=C(c1ccccc1)c1cc(-c2ccccn2)c(N2CCOCC2)s1`, the Potency result was “inactive”.

Turning to `CC(=O)Nc1ccc(S(=O)(=O)NCC(=O)OCc2cc(=O)oc3ccc4ccccc4c23)cc1`, the Potency entry was “inactive”.

`COc1ccc(C(C[N+](=O)[O-])n2nc(C)cc2C)cc1` (stereo not drawn): the Potency is 39.8 µM (active).

In the case of `CC(C(=O)Nc1ccc(O)c(C(=O)O)c1)N1C(=O)/C(=C/c2cccs2)SC1=S` (stereo not drawn), the activity change, negative = inhibition was -16.7% [at 11.6 µM].

With `CSc1nnc(SCc2nc3sc(C(=O)O)c(C)c3c(=O)[nH]2)s1`, the Potency was 35.5 µM (active).

As to `Cc1ccc(CCC(=O)Nc2ncc(Cc3cc(Cl)ccc3Cl)s2)o1`, the Potency entry was “inactive”.

As to `S=c1[nH]nc(-c2cc(-c3ccccc3)n[nH]2)n1/N=C/c1c2ccccc2cc2ccccc12`, the Potency is 50.1 µM (active).

Regarding `O=C1Nc2ccccc2-n2nnnc2C1N1CCN(c2cccc(C(F)(F)F)n2)CC1` (stereo not drawn), the Potency entry was “inactive”.
